Assay results as given in the antibiotic and cytotoxicity screens of Wong et al. (2023).
Among all 39,000 compounds or so, about 3,300 (8.5%) were called active. The list comes from a sample in which actives are over-represented; it also holds similar structures and randomly drawn compounds.

The compounds below were run on HepG2 (assay: cytotoxicity call (relative viability < 0.9)). Conditions: 10 µM.
For Cc1noc(C)c1S(=O)(=O)N(C)C[C@H]1Oc2ccc(NS(=O)(=O)c3ccc(Cl)cc3)cc2CC(=O)N([C@@H](C)CO)C[C@@H]1C, the cytotoxicity call was “inactive”.
With CC(C)NC(=O)Nc1cccc2c1O[C@H](CN(C)S(=O)(=O)c1ccc(F)cc1)[C@@H](C)CN([C@H](C)CO)C2=O the cytotoxicity call was “inactive”.
For COc1ccc(CN(C)C[C@@H]2OCCCC[C@@H](C)Oc3ccc(NC(=O)Nc4ccc(OC)cc4)cc3C(=O)N([C@H](C)CO)C[C@H]2C)cc1, the cytotoxicity call was “inactive”.
With C[C@H](CO)N1C[C@H](C)[C@H](CN(C)S(=O)(=O)c2ccc(Cl)cc2)Oc2ccc(NC(=O)CCN3CCOCC3)cc2C1=O the cytotoxicity call was “inactive”.
With COc1ccc2c(=O)cc(-c3ccccc3)oc2c1OC the cytotoxicity call was “inactive”.
C[C@@H]1CN([C@H](C)CO)C(=O)c2c(c3ccccc3n2C)-c2ccccc2CO[C@@H]1CN(C)Cc1cccc(O)c1 was tested, and the cytotoxicity call was “inactive”.
For C[C@@H]1CCCCO[C@H](CN(C)S(=O)(=O)c2cccs2)[C@H](C)CN([C@H](C)CO)C(=O)c2cc(NC(=O)NC3CCCCC3)ccc2O1, the cytotoxicity call was “inactive”.
Cn1cnc(=O)c2ccccc21 was tested, and the cytotoxicity call was “inactive”.
In the case of O=C(CCCCCCC(=O)Nc1ccc([C@H]2O[C@@H](CSc3ccccc3)C[C@H](c3ccccc3)O2)cc1)NO, the cytotoxicity call is reported as “inactive”.
With COc1ccc(NC(=O)Nc2ccc3c(c2)CC(=O)N([C@H](C)CO)C[C@@H](C)[C@@H](CN(C)Cc2ccc(-c4ccccc4)cc2)O3)cc1 the cytotoxicity call was “active”.
C[C@H](CO)N1C[C@H](C)[C@@H](CN(C)C(=O)c2cnccn2)Oc2ncc(C#Cc3ccccn3)cc2C1=O was tested, and the cytotoxicity call was “inactive”.
In the case of O=C(CN1CCOCC1)NCC[C@@H]1CC[C@@H](NS(=O)(=O)c2ccc(F)cc2)[C@@H](CO)O1, the cytotoxicity call is reported as “inactive”.
In the case of C[C@@H]1CCCCO[C@@H](CN(C)CC2CC2)[C@H](C)CN([C@@H](C)CO)C(=O)c2cc(NC(=O)Nc3cccc4ccccc34)ccc2O1, the cytotoxicity call is reported as “inactive”.
In the case of Cc1ccc(NC(=O)n2c3ccccc3c3ccccc32)cc1, the cytotoxicity call is reported as “active”.
With CC(=O)Oc1cc2c(c(C)c1OC(C)=O)CC=C1[C@@]2(C)CC[C@@]2(C)[C@H]3C[C@](C)(C(=O)O)CC[C@]3(C)CC[C@]12C the cytotoxicity call was “active”.
With COc1ccc([Si](C)(C)[C@@H]2[C@@H](CCOC(=O)NCCCCCC(=O)NO)O[C@]3(C(=O)N(Cc4ccccc4)c4ccc(I)cc43)[C@H]2C)cc1 the cytotoxicity call was “inactive”.
C[C@@H]1CN([C@H](C)CO)C(=O)Cc2cc(NC(=O)Nc3ccc4c(c3)OCO4)ccc2O[C@@H]1CN(C)Cc1ccc(C(=O)Nc2ccccc2N)cc1 was tested, and the cytotoxicity call was “active”.
COc1ccc(NC(=O)N(C)C[C@@H]2Oc3c(NC(=O)Nc4cccc5ccccc45)cccc3C(=O)N([C@H](C)CO)C[C@@H]2C)cc1 was tested, and the cytotoxicity call was “inactive”.
Clc1ccc(CON=C(Cn2ccnc2)c2ccc(Cl)cc2Cl)c(Cl)c1.O=[N+]([O-])O was tested, and the cytotoxicity call was “inactive”.
C[C@@H]1CN([C@H](C)CO)C(=O)c2cc(NC(=O)CCC(F)(F)F)ccc2O[C@H]1CN(C)Cc1ccc(C(=O)Nc2ccccc2N)cc1 was tested, and the cytotoxicity call was “inactive”.
With COc1ccc(NC(=O)Nc2cccc3c2O[C@H](CN(C)Cc2ccc(-c4ccccc4)cc2)[C@@H](C)CN([C@H](C)CO)C3=O)cc1 the cytotoxicity call was “inactive”.
With CC(C)C[C@H](NP(=O)(O)O[C@H]1O[C@@H](C)[C@@H](O)[C@@H](O)[C@@H]1O)C(=O)N[C@H](Cc1c[nH]c2ccccc12)C(=O)O the cytotoxicity call was “inactive”.
In the case of C[C@@H]1CCCCO[C@H](CN(C)Cc2ccc(C(=O)O)cc2)[C@H](C)CN([C@@H](C)CO)C(=O)c2cc(NC(=O)Nc3ccccc3)ccc2O1, the cytotoxicity call is reported as “inactive”.
In the case of C[C@@H]1CN([C@H](C)CO)C(=O)Cc2cc(NC(=O)c3ccncc3)ccc2O[C@@H]1CN(C)S(=O)(=O)c1ccc(Cl)cc1, the cytotoxicity call is reported as “inactive”.
With O=C(C=Cc1ccccc1)c1ccc(O)cc1O the cytotoxicity call was “inactive”.
COc1ccc([Si](C)(C)[C@@H]2[C@@H](CCOC(=O)NCCCCCC(=O)NO)O[C@@]3(C(=O)N(Cc4ccccc4)c4ccc(NC(=O)[C@@H](C)OC(=O)NCCCCCC(=O)NO)cc43)[C@H]2C)cc1 was tested, and the cytotoxicity call was “inactive”.
With O=C(O)C[C@H]1Oc2ccccc2NC1=O the cytotoxicity call was “inactive”.
With C[C@@H]1CN([C@H](C)CO)C(=O)c2cc(NC(=O)Nc3ccccc3)ccc2O[C@H]1CN(C)Cc1ccc(-c2ccccc2)cc1 the cytotoxicity call was “active”.
With C[C@@H]1CN([C@@H](C)CO)C(=O)c2cc(NC(=O)Nc3ccc(C(F)(F)F)cc3)ccc2O[C@@H](C)CCCCO[C@@H]1CN(C)Cc1ccccc1 the cytotoxicity call was “active”.
For C=C[C@@H]1C[C@]1(NC(=O)[C@@H]1C[C@@H]2CN1C(=O)[C@H](C(C)(C)C)NC(=O)O[C@@H]1C[C@H]1CCCCCc1nc3ccc(OC)cc3nc1O2)C(=O)NS(=O)(=O)C1CC1, the cytotoxicity call was “inactive”.
With CCNC(=O)C=Cc1cccc(Br)c1 the cytotoxicity call was “active”.
C[C@H]1CN([C@@H](C)CO)C(=O)c2cccc(NC(=O)Nc3ccc(C(F)(F)F)cc3)c2O[C@H]1CN(C)Cc1ccc(-c2ccccc2)cc1 was tested, and the cytotoxicity call was “inactive”.
CCOC(=O)c1cc2c(c(-c3ccccc3)n1)[C@@H](CCO[Si](C)(C)C(C)(C)C)N(S(=O)(=O)C(C)(C)C)C2 was tested, and the cytotoxicity call was “inactive”.
With COc1ccc(S(=O)(=O)Nc2ccc3c(c2)C(=O)N([C@@H](C)CO)C[C@@H](C)[C@@H](CN(C)Cc2ccc(C(F)(F)F)cc2)OCCCC[C@@H](C)O3)cc1 the cytotoxicity call was “active”.
With CC(C)NC(=O)N(C)C[C@@H]1Oc2c(NS(=O)(=O)c3ccc(Cl)cc3)cccc2C(=O)N([C@H](C)CO)C[C@H]1C the cytotoxicity call was “inactive”.
For C[C@H]1CN([C@@H](C)CO)C(=O)Cc2cc(N(C)C)ccc2O[C@@H]1CN(C)S(=O)(=O)c1cn(C)cn1, the cytotoxicity call was “inactive”.
With C[C@@H]1CCCCO[C@@H](CN(C)Cc2ccc3c(c2)OCO3)[C@@H](C)CN([C@@H](C)CO)C(=O)c2cc(NS(=O)(=O)c3cccs3)ccc2O1 the cytotoxicity call was “inactive”.
In the case of C[C@H](CO)N1C[C@H](C)[C@H](CN(C)Cc2ccc(Cl)c(Cl)c2)Oc2ccc(NC(=O)Nc3ccc(F)cc3)cc2CC1=O, the cytotoxicity call is reported as “active”.
For C[C@@H]1CN([C@@H](C)CO)C(=O)c2cc(NS(=O)(=O)c3ccc(Cl)cc3)ccc2O[C@@H](C)CCCCO[C@@H]1CN(C)C(=O)Nc1ccc(C(F)(F)F)cc1, the cytotoxicity call was “inactive”.
With Cc1nc2c(=O)n(C)c(=O)n(C)c2nc1Cl the cytotoxicity call was “active”.
